{
  "source": "the supplement of paper PMC6555819",
  "data": [
    {"test_system": "RARb:RXRa (NR concentration 270 nM, RXRa partner concentration 90 nM)", "assay": "PBM binding z-score (relative to random genomic background probes); higher = stronger binding; sequences stand for … in GC…GCGATTGACAGCGTAGAATGAAGG", "method_in_brief": "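Each nuclear receptor dimer, without ligand, was incubated for 1 h on custom Agilent 4×180K protein-binding microarrays. Binding was detected with antibodies against each partner (one per run), and scanned fluorescence was regression-normalized. The binding z-scores are referenced to random human genomic background probes.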", "values": [
      {"sequence": "CAAACTAGGTCACCGGAAGGTCAAACTCCGCATG", "PBM binding z-score": 5.14},
      {"sequence": "TAGCCTAGGTCAGATCGGACCAGTATACGCTATA", "PBM binding z-score": 2.85},
      {"sequence": "TCATATAGGTAAAAGGTGAAAGTCGGTGTGGTAA", "PBM binding z-score": 2.22},
      {"sequence": "ACTATTCGTTGAGACGAGGGCAACCGATAGGTTG", "PBM binding z-score": 0.886},
      {"sequence": "TCGAGTAGGTTACCAATGGGCCATTCAGCTTTCT", "PBM binding z-score": 0.862},
      {"sequence": "TCGAGTAGGTTAGACGGGGCATTCAGCCAACATA", "PBM binding z-score": 0.612},
      {"sequence": "AGAATGAGGTTACTAAGATCAGGGAATTGCGGTC", "PBM binding z-score": 1.74},
      {"sequence": "CCGACTGAGGCAGAAAGGTTACCATACCATCCGG", "PBM binding z-score": 1.62},
      {"sequence": "GCAGACAGGTGAAACGCACGTAACTCAGGGTGGC", "PBM binding z-score": 0.539},
      {"sequence": "CCGACTGGGGCAGAAAGGTTACCATACCATCCGG", "PBM binding z-score": 1.74},
      {"sequence": "GCTCGGAGGAAAAGGTCAGAGCTTTGTCCGTAGA", "PBM binding z-score": 3.95},
      {"sequence": "AGAATGAGGTAAAGATCAGGGAAACAGAATACAT", "PBM binding z-score": 0.258},
      {"sequence": "CAGCCCAGGTCAGGGCCAGTATAGGAGGAACGTT", "PBM binding z-score": 3.45},
      {"sequence": "CGAACTAGGTCAGAACAGGACAGTGGAGGATGAT", "PBM binding z-score": 2.99},
      {"sequence": "CCTACTGGGCCATCAGGTCATTGATATCAACGTT", "PBM binding z-score": 2.1},
      {"sequence": "GTTTACGGGTCAAAGGTTATAGCATGAATAGAAT", "PBM binding z-score": 4.66},
      {"sequence": "TCAGACAGGTGAAGGTAACTCCGGTACGCAGTCG", "PBM binding z-score": 1.1},
      {"sequence": "TAGCCTAGGTCATGGGCCAGTATGCCACGCGAAC", "PBM binding z-score": 3.93}
    ]}
  ]
}
